Screening results as filed in PubChem BioAssay.
3CLpro inhibitor – SARS-CoV 3CLpro protease inhibition | P0C6X7 | recombinant SARS-CoV 3CLpro, quenched FRET peptide cleavage | inhibition, % at 6 µM | hit rate 0.14% among 290,000 | AID 1706; in the data active means inhibition above about 12%
TcdB inh – TcdB glycohydrolase inhibition. P18177. TcdB glycohydrolase enzymatic assay, plate reader. inhibition, % at 9.99 µM. hit rate 0.24% among 350,000; in the data active means inhibition above about 10%
DUSP3 inh – blocks human VHR1 dual specificity phosphatase; hit rate 0.52% among 290,000; inhibition, % at 13.3 µM; recombinant VHR phosphatase, pNPP absorbance; in the data active means inhibition above about 50%
Target sequence (P51452 whole entry, looked up): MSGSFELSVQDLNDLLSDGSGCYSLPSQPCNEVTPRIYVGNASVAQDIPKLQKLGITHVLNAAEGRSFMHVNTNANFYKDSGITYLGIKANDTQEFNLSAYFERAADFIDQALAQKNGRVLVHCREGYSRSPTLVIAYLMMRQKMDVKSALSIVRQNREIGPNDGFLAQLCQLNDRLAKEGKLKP
Vc quorum ag-1 – inducers of Vibrio cholerae quorum light production without autoinducers; V. cholerae BH1578 lux reporter, luminescence, 6 h; AID 588436; hit rate 0.16% among 350,000; activation, % at 18.7 µM; in the data active means activation mostly above about 9.7%, no sharp cut-off
CCHF vOTU inh – CCHFV vOTU protease inhibition; Pep-AMC fluorescence; inhibition, % at 11.5 µM; hit rate 0.55% among 370,000; AID 651958; in the data active means inhibition above about 30%; further: 0% = vehicle wells with enzyme and 100% = no enzyme wells
SSB-PriA inh – K. pneumoniae PriA-SSBct interaction inhibition; AlphaScreen SSBct-PriA binding, biotinylated peptide; inhibition, % at 33 µM; hit rate 0.6% among 430,000; AID 1272365; in the data active means inhibition mostly above about 37%, no sharp cut-off; inactive means mostly below about 20%;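 further: plate controls were negative control peptide for no effect and reference peptide for full effect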
Vc quorum ag-2 – inducers of V. cholerae quorum light production without autoinducers; shares compounds with Vc quorum ag-1; V. cholerae BH1578 lux reporter, luminescence, 6 h; activation, % at 50 µM; 620 tested, under 10 active; AID 602243; call rule not given here
HeLa 24h tox – HeLa cell viability loss at 24 h; shares compounds with Vc quorum ag-1; 25 tested, under 10 active; CellTiter-Glo ATP luminescence; activity change, negative = cytotoxicity, % at 35 µM;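 active means signal drop with fitted half-maximal concentration at or below twice the highest valid dose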
Numbers without * were called inactive; i = inactive; . = not tested or not shown; + = active, no number. Only some compounds are listed: those with a hit (about 1.3% of all), similar ones and a draw of the others.

SMILES	3CLpro inhibitor	TcdB inh	DUSP3 inh	Vc quorum ag-1	CCHF vOTU inh	SSB-PriA inh	Vc quorum ag-2	others
CCc1ccc(C(=O)OCC(=O)NC2CCCC2)cc1	2	2	.	.	-4	17	i
COc1cc(NC(=O)Nc2cccc(Cl)c2)c(OC)cc1NC(=O)CN1CCCCC1	-7	.	8	12	5	50*	0
NC(=O)c1cc(Br)cc(C2CCCCC2)c1O	4	3	32	.	-7	14	i
COc1cc(SC)ccc1C(=O)OCC(=O)NC1CCCC1	1	0	24	741*	16	-10	i
COc1ccc(/C(N)=N/OC(=O)Cc2ccccc2OC)cc1	2	.	32	12	5	.	1
Cc1ccccc1OCC(=O)OCC(=O)c1ccc(OCc2ccccc2)cc1	2	.	-5	0	2	-58	.
COc1cc(OC)c(OC)cc1CNC(C)C(O)c1ccccc1 (stereo unspecified)	4	.	0	18	-4	-7	0
COc1ccc(S(=O)(=O)Nc2ccc3c(c2)OCC(C)(C)C(=O)N3C)cc1Cl	.	.	.	.	.	-12	.
O=C(Cc1ccc2c(c1)CCCC2)Nc1ccccc1Br	0	1	21	427*	27	-6	28
COc1ccc(-c2nc(CNS(=O)(=O)c3ccc(Cl)s3)cs2)cc1	.	.	.	.	.	-9	.
CCc1nc(NCCCN2CCOCC2)c2oc3ccccc3c2n1	0	.	-2	12	0	-19	0
O=C(NCCn1ncccc1=O)c1ccc2c(c1)OCO2	.	.	.	.	.	-5	.
CC(C)c1ccc(C(=O)OCC(=O)NC2CCCC2)cc1	-1	-1	-20	+	4	-7	i
O=S(=O)(NCc1ccnc(-c2cccs2)c1)c1ccccc1Br	.	.	.	.	.	-17	.
Cc1cnc(C(=O)OCC(=O)NC(=O)NC(C)C)cn1	-3	.	21	33*	-3	0	0
O=C(NN=Cc1cccc([N+](=O)[O-])c1O)c1cccs1	.	.	.	.	.	4	.
Cc1nc2ccc(NC(=O)c3cccc(F)c3)cc2c(=O)n1-c1ccc(Cl)cc1	.	.	.	.	.	-4	.
Cn1c(SCc2nc3ccccc3[nH]2)nnc1-c1cccs1	-3	3	8	i	-13	4	.
CCn1c(SCC(=O)Nc2ccccc2)nnc1-c1cccs1	-2	6	7	0	-14	-3	.
O=C(c1ccccc1Cl)N(CCc1cccs1)C1CCOCC1	.	.	.	.	.	-4	.
CCOC(=O)C1=C(C)N=C2SCCC(=O)N2C1c1cc(Br)ccc1OC (stereo unspecified)	-1	.	.	12	1	-2	0
OCCN1CCN(CC(O)COc2ccc(Cl)cc2)CC1 (stereo unspecified)	2	.	23	17*	12	-4	0
CC(C)(C)C(=O)N1CCc2ccc(NC(=O)c3cccc(C(F)(F)F)c3)cc21	.	.	.	.	.	1	.
CCCCCc1cc(=O)oc2c(C(CCN3CCN(c4ccccc4)CC3)c3ccc(N(C)C)cc3)c(OC)cc(OC)c12 (stereo unspecified)	.	1	-4	-1	-1	2	.
O=c1c2cc(Br)ccc2nc(-c2cccc(C(F)(F)F)c2)n1O	-1	.	19	18*	5	2	1
SMILES	3CLpro inhibitor	TcdB inh	DUSP3 inh	Vc quorum ag-1	CCHF vOTU inh	SSB-PriA inh	Vc quorum ag-2	others
CC(NC(=O)CN1CCN(c2ccccc2F)CC1)c1ccccc1 (stereo unspecified)	1	2	29	27	0	-13	1
Cc1nc(-c2ccccc2Cl)sc1CNC(=O)c1ccc2c(c1)OCO2	.	.	.	.	.	-8	.
O=C(CC1NC(=O)NC1=O)Nc1ccc(Cl)cc1 (stereo unspecified)	-1	.	2	7	-4	-21	0
CCCCOCC(O)CN1CCN(C(C)=O)CC1 (stereo unspecified)	-6	.	12	12	-7	4	2
CSc1ccc2nc(NC(=O)C(C)C)sc2c1	.	.	.	.	.	-2	.
CC1=NN(c2nc(-c3ccc(C)cc3)cs2)C(=O)C1N=Nc1cccc(C)c1 (stereo unspecified)	9	0	1	0	-5	2	.
COc1ccc(NC(=O)CCS(=O)(=O)c2ccc3c(c2)CCCN3C(C)=O)cc1Cl	-1	.	37	17*	-2	-4	4
Cc1nnc(NC(=O)Cc2cc(=O)[nH]c(SCc3ccccc3F)n2)s1	.	.	.	.	.	-4	.
CCOC(=O)c1cccc(C(=O)Nc2nc3ccc(C)cc3s2)n1	.	.	.	.	.	1	.
CCOC(=O)CNc1c(-c2ccc(Cl)cc2)nc2cnccn12	-20	.	10	25*	-159	-13	0
Cc1csc(NC(=O)Cc2nn(C)c(=O)c3ccccc23)n1	3	.	24	25*	-4	-7	0
Cc1ccccc1C(=O)Nc1cccc(N)c1	1	.	24	48*	2	-8	3
CCOC(=O)c1c(NC(=S)Nc2ccc(Cl)cc2)sc(C)c1C	3	.	-17	12	-17	-2	1
O=C(NCc1ccccc1)C1CCCN(S(=O)(=O)c2cccnc2)C1 (stereo unspecified)	1	.	-6	25	12	-7	0
CN(C)S(=O)(=O)c1ccc(C(O)=C2C(=O)C(=O)N(CCCN3CCOCC3)C2c2ccncc2)cc1 (stereo unspecified)	.	.	.	.	.	-31	.
COc1ccc(OCCOC(=O)CCS(=O)(=O)c2ccc(C)cc2)cc1	.	1	.	12	16	-11	0
N#Cc1ccccc1NC(=O)CNc1ccccc1N1CCCCC1	-2	.	0	160*	7	-7	255
O=C(c1ccc(-c2ccsc2)cc1)N(Cc1ccsc1)C1CC1	.	.	.	.	.	-16	.
O=C(NCCCn1ncccc1=O)Nc1ccc(F)cc1F	.	.	.	.	.	0	.
CS(=O)(=O)N(CC(=O)N1CCCC1)c1ccc(Cl)cc1	-6	0	-5	0	-3	-4	.
COC(=O)c1nnn(-c2nonc2N)c1CSc1nc2ccccc2s1	-1	.	-6	25*	-2	-3	0
Cc1cccc(-c2noc(-c3ccccc3C(=O)NCC3CCCO3)n2)c1 (stereo unspecified)	7	.	-8	14	6	2	-1
O=C(COc1ccccc1)Nc1ccc2c(c1)C(=O)NC2=O	.	.	.	.	.	-8	.
O=C1C(=O)N(CC2CCCO2)C(c2ccco2)C1=C(O)c1ccc(F)cc1 (stereo unspecified)	.	.	.	.	.	-3	.
CCc1ccc2c(c1)c1nnc(NN)nc1n2CC	-4	0	15	135*	-12	9	106
Cc1cc2oc(=O)cc(CN3CCC(C)CC3)c2cc1Cl	0	.	15	26*	4	-25	4
